In PubChem BioAssay (NCATS):
Records with an inconclusive call do not appear. The source made the active and inactive calls. The call rests on the fitted dose curve; in most records, active means well fitted curve in the direction sought with a large enough effect in the signal ratio, with a control signal flat; inconclusive means small, poorly fitted or top-dose-only effect, or effect the other way, or a change in a side signal; inactive means no such curve, though single readings can be large or run the other way; the % refers to the signal ratio.

The compounds below were run against Androgen receptor (Homo sapiens) (UniProt P10275) (assay: qHTS assay for small molecule agonists of androgen receptor signaling (AID 588515)). Settings: AR-UAS-bla HEK293, beta-lactamase ratio, agonist 16 h; active compounds read high.
Chain of Androgen receptor (Homo sapiens) (P10275 whole entry, looked up): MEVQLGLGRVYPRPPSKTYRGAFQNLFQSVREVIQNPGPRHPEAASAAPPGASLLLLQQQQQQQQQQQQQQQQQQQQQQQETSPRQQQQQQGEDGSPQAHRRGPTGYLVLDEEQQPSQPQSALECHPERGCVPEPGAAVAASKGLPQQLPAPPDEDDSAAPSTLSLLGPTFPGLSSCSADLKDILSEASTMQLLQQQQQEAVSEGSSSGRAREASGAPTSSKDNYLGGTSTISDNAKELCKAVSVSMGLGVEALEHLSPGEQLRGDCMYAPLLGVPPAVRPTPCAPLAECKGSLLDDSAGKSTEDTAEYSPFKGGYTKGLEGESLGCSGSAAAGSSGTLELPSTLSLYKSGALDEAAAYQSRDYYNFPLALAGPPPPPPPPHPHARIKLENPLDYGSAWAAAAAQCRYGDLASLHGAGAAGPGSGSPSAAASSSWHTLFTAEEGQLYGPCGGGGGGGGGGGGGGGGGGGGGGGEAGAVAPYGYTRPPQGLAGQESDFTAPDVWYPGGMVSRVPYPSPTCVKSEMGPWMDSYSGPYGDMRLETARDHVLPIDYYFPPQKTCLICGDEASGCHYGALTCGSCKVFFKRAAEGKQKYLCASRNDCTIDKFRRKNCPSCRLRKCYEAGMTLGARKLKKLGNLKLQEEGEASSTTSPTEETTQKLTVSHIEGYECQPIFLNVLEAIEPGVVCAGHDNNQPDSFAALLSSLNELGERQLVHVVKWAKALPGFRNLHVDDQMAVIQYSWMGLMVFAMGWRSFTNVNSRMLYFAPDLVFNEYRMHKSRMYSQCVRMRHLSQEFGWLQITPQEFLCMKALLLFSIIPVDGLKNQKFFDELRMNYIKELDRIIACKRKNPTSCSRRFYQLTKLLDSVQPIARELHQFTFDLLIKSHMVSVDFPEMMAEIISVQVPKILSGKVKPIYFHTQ
From the text: NIH Chemical Genomics Center [NCGC] U.S. Environmental Protection Agency [EPA] National Institutes of Environmental Health Sciences [NIEHS] National Toxicology Program [NTP] NCGC Assay Overview Androgen receptor (AR), located at chromosome Xq11-12, is an important member of nuclear hormone receptors. AR signaling plays a critical role in AR-dependent prostate cancer and other androgen related diseases. Considerable attention has been given in the past decades to the possibility of some of environmental chemicals which may contribute the endocrine disruption. Therefore, it is important to understand the effect of environmental chemicals in AR signaling pathway.
NCGC Assay Protocol Summary Using a beta-lactamase reporter-gene under control of the AR response element, a cell-based assay [GeneBLAzer AR-UAS-bla-GripTite assay developed by Invitrogen] was used to measure AR ligands signaling. AR-UAS-bla-GripTite HEK 293 cells were used with assay medium containing 10% dialyzed FBS, 0.1 mM NEAA and 1 mM sodium pyruvate. The assay was performed in clear bottom black Greiner 1536-well plates. R1881, a synthetic androgen agonist, was used as a positive control in the screen. Library compounds were measured for their ability to stimulate the reporter gene activity. Compounds were screened in a titration series in 1536-well format. The fluorescence intensity (405 nm excitation, 460/530 nm emission) was measured using an EnVision plate reader. Data was normalized relative to R1881 control (30 nM, 100%), and DMSO only wells (basal, 0%). Concentration-response titration points for each compound were fitted to the Hill equation yielding concentrations of half-maximal stimulation (EC50) and maximal response (efficacy) values. qHTS protocol for AR beta-lactamase assay in agonist mode [Step] [Parameter] [Value] [Description] 1. Reagent; 6 uL; 2000 cells/well 2. Incubation; 37 C for 5 hrs 3. Compounds; 23 nL; 0.59 nM to 92 uM 4. Controls (R1881); 23 nL, - Dose response, start 3.83uM, 1:3 dilutions with duplicates in one column - Final concentrations of 30 and 20nM in two columns 5. Incubation; 37 C for 16 hrs 6. Detection reagent; 1 uL of CCF4-dye 7. Incubation; RT for 2 hrs 8. Detection; Fluorescence; Envision plate reader
`O=Cc1ccc(Cl)cc1` was tested, and the activation was -1.22% (inactive).
With `ClCCl` the activation was 2.05% (inactive).
For `CCCC(Cl)CCCC(Cl)CCC(Cl)CCC(Cl)CCC(Cl)CCCC(Cl)CCC` (stereo not given), the activation was -5.75% (inactive).
With `C1COC1` the activation was -10.3% (inactive).
For `CCNc1ccccc1`, the activation was 1.96% (inactive).
`Cc1cccc(C(=O)O)c1` was tested, and the activation was -5.05% (inactive).
In the case of `Cc1ccc(N(C)C)cc1`, the activation is reported as 15.4% (inactive).
`CCOc1ccc(NC(C)=O)cc1N` was tested, and the activation was 0.896% (inactive).
`CC(C)(O)CCC(C)(C)O` was tested, and the activation was -1.56% (inactive).
For `O=C1CCCCC1`, the activation was 14.6% (inactive).
`CCCOCC(C)OCC(C)O` (stereo not given) was tested, and the activation was 12.1% (inactive).
`CC(=C/C=C/C(C)=C/C=C/C=C(C)/C=C/C=C(C)/C=C/C(=O)O)/C=C/C(=O)O` was tested, and the activation was 17% (inactive).
For `Nc1cccc([N+](=O)[O-])c1`, the activation was -5.67% (inactive).
In the case of `O=C(O)CCSSCCC(=O)O`, the activation is reported as -2.34% (inactive).
In the case of `O=C(Cl)c1ccccc1[N+](=O)[O-]`, the activation is reported as 6.98% (inactive).
In the case of `NC(=O)c1cccc([N+](=O)[O-])c1`, the activation is reported as 2.01% (inactive).
In the case of `C[C@@H]1CC2(OC3C[C@@]4(C)C5=CC[C@H]6C(C)(C)C(O[C@@H]7OC[C@@H](O)[C@H](O)[C@H]7O)CC[C@@]67C[C@@]57CC[C@]4(C)C31)OC(O)C1(C)OC21` (stereo not given in full), the activation is reported as -11% (inactive).
`Nc1cc(S(=O)(=O)O)ccc1O` was tested, and the activation was 14.7% (inactive).
`OCCO` was tested, and the activation was -10.8% (inactive).
With `Cc1cccc(C)c1O` the activation was -2.64% (inactive).
`Cc1ccc2cccnc2c1` was tested, and the activation was 14.8% (inactive).
For `CNC(=O)N(c1ccccc1)c1ccccc1`, the activation was -11.4% (inactive).
With `Nc1ccc(Cl)cc1[N+](=O)[O-]` the activation was 7.43% (inactive).
`CCCOCC(C)O` (stereo not given) was tested, and the activation was -4.67% (inactive).
In the case of `CC(=O)CC(C)C`, the activation is reported as 2.1% (inactive).
For `O=C1NC(=O)c2cc([N+](=O)[O-])ccc21`, the activation was -13.5% (inactive).
In the case of `CC/C=C1/OC(=O)c2ccccc21`, the activation is reported as 15.6% (inactive).
`BrC(Br)C(Br)Br` was tested, and the activation was 2.87% (inactive).
In the case of `CC(=O)Nc1ccc(N)cc1`, the activation is reported as -10.4% (inactive).
For `CCC(C)(C)C(=O)O`, the activation was -5.44% (inactive).
For `Nc1ccc(F)cc1F`, the activation was 18.9% (inactive).
`C1CCC2OC2C1` (stereo not given) was tested, and the activation was -3.32% (inactive).
For `FC(F)(F)c1cccc(Cl)c1`, the activation was 4.73% (inactive).
For `CC(=O)C1(C)CC2=C(CCCC2(C)C)CC1C` (stereo not given), the activation was -4.48% (inactive).
For `CCN(Cc1ccccc1)c1ccccc1`, the activation was 11.1% (inactive).
`Nc1cccc(S(=O)(=O)O)c1` was tested, and the activation was 6.82% (inactive).
For `c1ccc2c(c1)ccc1ncccc12`, the activation was 7.08% (inactive).
For `CC(C)c1ccccc1`, the activation was -0.119% (inactive).
`O=[N+]([O-])c1cc(C(F)(F)F)ccc1Cl` was tested, and the activation was 13.2% (inactive).
In the case of `c1ccsc1`, the activation is reported as -6.67% (inactive).
